Assay outcomes as filed in PubChem BioAssay.
An excerpt weighted towards active compounds, which were near 1.9% of everything screened.
Rev-erbA mod: modulators of human Rev-erb alpha DNA binding | Rev-erbα–FITC-DNA binding, fluorescence polarization, 90 min | activity, % at 10 µM | 0.79% of 370,000 active | AID 1259318;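 active = activity above about 14%, limit read from the data; passing the limit was not always enough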
Target sequence (P20393 whole entry, looked up): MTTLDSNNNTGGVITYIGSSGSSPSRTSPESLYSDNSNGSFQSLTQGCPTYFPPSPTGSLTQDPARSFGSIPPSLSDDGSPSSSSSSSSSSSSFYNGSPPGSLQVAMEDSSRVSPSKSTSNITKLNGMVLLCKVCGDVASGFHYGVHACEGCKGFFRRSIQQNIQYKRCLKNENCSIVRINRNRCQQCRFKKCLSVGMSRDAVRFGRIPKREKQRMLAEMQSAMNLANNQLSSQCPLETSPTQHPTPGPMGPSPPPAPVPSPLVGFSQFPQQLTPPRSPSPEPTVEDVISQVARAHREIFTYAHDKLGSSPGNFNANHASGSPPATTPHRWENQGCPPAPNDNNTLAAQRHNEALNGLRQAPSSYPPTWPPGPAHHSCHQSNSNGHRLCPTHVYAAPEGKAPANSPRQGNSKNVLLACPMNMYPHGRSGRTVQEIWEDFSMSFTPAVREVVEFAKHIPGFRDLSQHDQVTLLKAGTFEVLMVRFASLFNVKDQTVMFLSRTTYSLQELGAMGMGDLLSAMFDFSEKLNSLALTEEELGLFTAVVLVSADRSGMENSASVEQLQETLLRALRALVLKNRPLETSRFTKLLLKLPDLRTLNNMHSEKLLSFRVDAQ
aDG glyco up: increases alpha dystroglycan glycosylation; Pro5-aDG cells, alpha-DG glycosylation AlphaScreen (IIH6); 0% Pro5, 100% B10-LARGE cell signal; activation, % at 10 µM; 0.22% of 360,000 active; AID 624168;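 active = activation of at least 8% versus controls, or a plate z-score of at least 8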;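 also: Pro5 are CHO cells carrying HIG-tagged alpha-DG that lacks glycosylation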
p47phox inh: inhibitors of human p47phox binding; p47phox/p22phox peptide binding, fluorescence polarization, 2 h; inhibition, % at 24.7 µM; 0.53% of 220,000 active;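 active = inhibition above about 30%, limit read from the data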
ZTA counter: ZTA (EBV) inhibition in EBNA-1 counter-screen; P03206; ZTA-DNA binding, fluorescence polarization; inhibition, % at 11 µM; 0.15% of 320,000 active; AID 2234; in the data active = inhibition above about 33%
PG9 Ab binder: small molecules binding HIV-1 gp120 antibody PG9; TR-FRET gp120-PG9 antibody binding; 0.43% of 360,000 active; inhibition, % at 6.7 µM; in the data active = inhibition above about 8.5%
EBNA-1 inh: blocks EBNA-1 binding to DNA | EBNA-1 DNA binding, fluorescence polarization | 0.34% of 300,000 active | AID 1950 | inhibition, % at 14.8 µM; in the data active = inhibition above about 28%
PG9 binder conf: confirmation of small molecules binding HIV-1 gp120 antibody PG9 | shares compounds with PG9 Ab binder | TR-FRET PG9 antibody binding, biochemical | inhibition, % at 6.7 µM | 90% of 1,500 active | AID 651571; in the data active = inhibition above about 9%
PGV04 counter: PGV04 control antibody binding, counter-screen; AID 651604; TR-FRET PGV04 antibody-gp120 binding, biochemical; inhibition, % at 6.7 µM; shares compounds with PG9 Ab binder; 95% of 1,500 active; in the data active = inhibition above about 9.5%
PG9 binder DR: small molecules binding HIV-1 gp120 antibody PG9. IC50, µM. shares compounds with PG9 Ab binder. 95 tested, under 10 active. AID 651848. TR-FRET PG9 antibody-gp120 binding inhibition; in the data active = IC50 below about 10 µM
PGV04 DR counter: binds control antibody PGV04 in PG9 counter-screen; 20% of 95 active; shares compounds with PG9 Ab binder; IC50, µM; AID 651937; TR-FRET binding to control antibody PGV04
PG126 binding DR: PG126 binding, dose response counter-screen. shares compounds with PG9 Ab binder. TR-FRET binding to antibody PG126, counterscreen. IC50, µM. 20% of 95 active. AID 651939
Rev-erbA confirm: Rev-erb alpha (human) modulation, hit confirmation; shares compounds with Rev-erbA mod; Rev-erb alpha FITC-DNA binding, fluorescence polarization, 90 min; activation, % at 25 µM; 61% of 3,000 active; AID 1259319;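 active = activation at or above a set limit, or at least 3 SD above the negative control mean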
Hits are given with their value. Rule as the data show it, unless noted: active = IC50 below about 9 µM; inactive = the rest.

How did Cc1ccccc1CN1CCCCC(NC(=O)Nc2ccccc2-c2ccccc2)C1=O (stereo not given) do in these assays?
Rev-erbA mod: inactive

What do the screens show for `COc1cccc(C(=O)Nc2ccc3c(C)cc(=O)oc3c2)c1`?
Rev-erbA mod: 20; aDG glyco up: inactive; PG9 Ab binder: 9.7; PG9 binder conf: 21; PGV04 counter: 31; Rev-erbA confirm: inactive

Results for CCC1(C)Cc2ccccc2-c2nc(SC)[nH]c(=O)c21 (stereo not given) ?
Rev-erbA mod: inactive; aDG glyco up: inactive; ZTA counter: inactive; PG9 Ab binder: 13; EBNA-1 inh: inactive; PG9 binder conf: 9.4; PGV04 counter: inactive; PG9 binder DR: inactive; PGV04 DR counter: inactive; PG126 binding DR: inactive

Results for COC(=O)c1cc(Br)c(=O)n(-c2nccs2)c1 ?
Rev-erbA mod: inactive; aDG glyco up: inactive; p47phox inh: inactive; ZTA counter: inactive; PG9 Ab binder: 28; EBNA-1 inh: inactive; PG9 binder conf: 37; PGV04 counter: 50

What do the screens show for `COc1cc(OC)cc(C(=O)N=c2sc3ccccc3n2C)c1`?
Rev-erbA mod: inactive; aDG glyco up: inactive; p47phox inh: inactive; ZTA counter: inactive; PG9 Ab binder: inactive; EBNA-1 inh: inactive

Results for CCOC(=O)CSc1nc(N)c(C#N)c(-c2ccc(OC)cc2)c1C#N ?
Rev-erbA mod: 76; aDG glyco up: inactive; p47phox inh: inactive; ZTA counter: inactive; PG9 Ab binder: 63; EBNA-1 inh: inactive; PG9 binder conf: 68; PGV04 counter: 23; PG9 binder DR: 7.6; PGV04 DR counter: 6.1; PG126 binding DR: 7; Rev-erbA confirm: 55

What do the screens show for `COc1ccccc1NC(=O)OCCN1CCCC12CCC(c1ccccc1)CC2` (stereo not given)?
Rev-erbA mod: inactive

How did COc1ccccc1CCNC(=O)c1cc(-c2ccccn2)nc2ccccc12 do in these assays?
Rev-erbA mod: inactive; aDG glyco up: inactive; PG9 Ab binder: 27.0; PG9 binder conf: 22.1; PGV04 counter: 31.8

Results for O=C(Nc1sc2c(c1-c1nc3ccccc3s1)CCNC2)C(F)(F)F ?
Rev-erbA mod: inactive

Results for Cc1ccc(NC(=O)CN(C)C(=O)COc2ncnc3ccc(Br)cc23)cc1 ?
Rev-erbA mod: 21; aDG glyco up: inactive; ZTA counter: inactive; PG9 Ab binder: 21; PG9 binder conf: 9.1; PGV04 counter: inactive; PG9 binder DR: inactive; PGV04 DR counter: inactive; PG126 binding DR: inactive; Rev-erbA confirm: 17

Results for Cc1cccc(C)c1NC(=O)CSc1nc(C)c(CC(=O)c2ccc(Br)cc2)c(C)c1C#N ?
Rev-erbA mod: 141; aDG glyco up: inactive; p47phox inh: inactive; ZTA counter: inactive; PG9 Ab binder: 26; EBNA-1 inh: inactive; PG9 binder conf: 53; PGV04 counter: 70; Rev-erbA confirm: 78

Results for CCCCNS(=O)(=O)c1ccc2nc(-c3cccnc3)cc(C(=O)NCCCOC)c2c1 ?
Rev-erbA mod: inactive; aDG glyco up: inactive; p47phox inh: inactive; ZTA counter: inactive; PG9 Ab binder: 11; EBNA-1 inh: inactive; PG9 binder conf: 13; PGV04 counter: 15

How did COC(=O)[C@]12C[C@H](CC(=O)N3CCCCC3)C(=O)N(Cc3ccc4c(c3)OCO4)C1=C[C@H](C(C)C)O[C@@H]2C1CC1 do in these assays?
Rev-erbA mod: inactive

What do the screens show for `CCn1c(=O)c(-c2nc3ccccc3[nH]2)c(O)c2ccccc21`?
Rev-erbA mod: 32; p47phox inh: inactive; ZTA counter: inactive; PG9 Ab binder: 44; EBNA-1 inh: inactive; PG9 binder conf: 43; PGV04 counter: 49; Rev-erbA confirm: inactive

What do the screens show for `CCOC(=O)c1ccc(Nc2ncnc3ccc(C)cc23)cc1`?
Rev-erbA mod: inactive; aDG glyco up: inactive; p47phox inh: inactive; ZTA counter: inactive; PG9 Ab binder: 8.9; EBNA-1 inh: inactive; PG9 binder conf: 14; PGV04 counter: 22

How did CCn1c(SCC(=O)c2ccc(-c3ccccc3)cc2)nnc1-c1ccc(C(C)(C)C)cc1 do in these assays?
Rev-erbA mod: inactive

How did O=C(Cn1c(=O)c2cccn2c2cccnc21)NCCCN1CCN(c2ccc(Cl)cc2)CC1 do in these assays?
Rev-erbA mod: inactive

Results for COc1cc(NC(=O)CSc2nc3ccccc3cc2C)c(C(=O)O)cc1OC ?
Rev-erbA mod: inactive; aDG glyco up: inactive; p47phox inh: inactive; ZTA counter: inactive; PG9 Ab binder: inactive; EBNA-1 inh: inactive

How did CCCOc1ccc2cc(C(=O)NCc3ccccc3)c(=O)oc2c1 do in these assays?
Rev-erbA mod: 70; aDG glyco up: inactive; ZTA counter: inactive; PG9 Ab binder: 11; EBNA-1 inh: inactive; PG9 binder conf: 38; PGV04 counter: 56; Rev-erbA confirm: 29

How did CC1Cc2ccccc2N1C(=O)COC(=O)c1ccc(N(C)C)cc1 (stereo not given) do in these assays?
Rev-erbA mod: inactive; aDG glyco up: inactive; ZTA counter: inactive; PG9 Ab binder: 12; PG9 binder conf: 13; PGV04 counter: 16

What do the screens show for `CS(=O)(=O)c1ccc(C(=O)OCC#CCSc2nnc(-c3cccc4ccccc34)o2)cc1`?
Rev-erbA mod: inactive

How did Cc1ccc(OCc2ccc(C(=O)Nc3nccs3)o2)cc1 do in these assays?
Rev-erbA mod: inactive; aDG glyco up: inactive; p47phox inh: inactive; ZTA counter: inactive; PG9 Ab binder: 14; EBNA-1 inh: inactive; PG9 binder conf: 15; PGV04 counter: 21

What do the screens show for `S=c1nc[nH]c2c1[nH]c1ccccc12`?
Rev-erbA mod: inactive; aDG glyco up: inactive; p47phox inh: inactive; ZTA counter: inactive; PG9 Ab binder: 78.7; EBNA-1 inh: inactive; PG9 binder conf: 47.9; PGV04 counter: 28.9; PG9 binder DR: inactive; PGV04 DR counter: inactive; PG126 binding DR: inactive
